Laboratory results as given in PubChem BioAssay (EPA / NIEHS).
Several values for one entry are separate records, joined by “and”; a condition that tells them apart may be missing. Equal entries are not always repeated. Results filed as inconclusive are left out. A structure can be active in one record and inactive in another. Activity calls are given as the source filed them. How the source made its calls, unless noted: active means hit-call score of the fitted dose curve at least 0.9, where 1 is the maximum; inactive means score below 0.9.

Assays:
[1] = target: Glucocorticoid receptor (Homo sapiens) (UniProt P04150); experiment: ATG_GR_TRANS: Attagene TRANS-FACTORIAL HepG2 Assay for human Glucocorticoid Receptor (GR) (AID 2282978; active means hit-call score of the fitted dose curve at least 0.9, where 1 is the maximum;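 further: activators score as hits since higher reporter transcript over DMSO is fitted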); details: HepG2 Attagene TRANS GR reporter, mRNA transcription
Summary of the method: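 Reporter transcript levels, detected by fluorescence after RT-PCR and capillary electrophoresis, served as the endpoint. HepG2 cells bearing transfected GAL4-UAS reporters responsive to NR-GAL4 chimeras were incubated with compound 24 h; DMSO defined baseline.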

[2] = target: Oxysterols receptor LXR-alpha (Homo sapiens) (UniProt Q13133); experiment: ATG_LXRa_TRANS: Attagene TRANS-FACTORIAL HepG2 Assay for human Liver X Receptor alpha (LXRa) (AID 2282980; active means hit-call score of the fitted dose curve at least 0.9, where 1 is the maximum); details: HepG2 Attagene TRANS reporter, LXRa transactivation
Summary of the method: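 Transient HepG2 transfectants, 24 h dosing, RT-PCR/CE mRNA reporter quantitation; gain-of-signal vs DMSO.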

[3] = ATG_M_06_TRANS: Attagene TRANS-FACTORIAL HepG2 Assay for M06 Transcription Factor (Internal Marker) (AID 2282983; active means hit-call score of the fitted dose curve at least 0.9, where 1 is the maximum); details: HepG2 Attagene TRANS M06 internal marker reporter
Summary of the method: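 Human liver HepG2 cells bearing transiently transfected chimeric NR-GAL4 reporter units were treated with chemicals for 24 h. Total RNA was reverse-transcribed, reporter sequences amplified and labelled, then quantified by capillary electrophoresis. Activity was fitted upward relative to DMSO.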

[4] = ATG_M_32_TRANS: Attagene TRANS-FACTORIAL HepG2 Assay for M32 Transcription Factor (Internal Marker) (AID 2282984; active means hit-call score of the fitted dose curve at least 0.9, where 1 is the maximum;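 further: transcript level of a background control reporter unit measured by RT-PCR and capillary electrophoresis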); details: HepG2 Attagene TRANS M32 internal marker reporter
Summary of the method: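 After 24 h dosing of transfected HepG2 cells, total RNA was reverse-transcribed, reporter sequences PCR-amplified, 6-FAM labelled by primer extension and HpaI-digested before capillary electrophoresis. Signal increase over DMSO was fitted.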

[5] = target: Nuclear respiratory factor 1 (Homo sapiens) (UniProt Q16656); experiment: ATG_NRF1_CIS: Attagene CIS-FACTORIAL HepG2 Assay for human Nuclear Respiratory Factor 1 (NRF1) Orphan Gene (AID 2282987); details: HepG2 NRF1 cis-element reporter, Attagene multiplex; actives raise or lower the signal
Summary of the method: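 Cells (HepG2, transient MRTU transfection) are exposed to compound for 24 h, then RNA isolated and reporter mRNA amplified and fluorescently labelled. Fragments are separated by capillary electrophoresis; signal change is fitted bidirectionally relative to DMSO.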

[6] = target: Myc proto-oncogene protein (Homo sapiens) (UniProt P01106); experiment: ATG_Myc_CIS: Attagene CIS-FACTORIAL HepG2 Assay for human Myelocytomatosis (Myc) Proto-Oncogene Transcription Factor (AID 2282990); details: HepG2, Attagene cis-reporter transcription factor activity; actives raise or lower the signal
Summary of the method: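 HepG2 cells transiently transfected with multiple cis-promoter-driven reporter transcription units, so endogenous TF activity is read. After 24 h compound exposure, reporter mRNA was quantified by RT-PCR, 6-FAM labelling, HpaI digestion and capillary electrophoresis; bidirectional fit versus DMSO.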

[7] = ATG_NF_kB_CIS: Attagene CIS-FACTORIAL HepG2 Assay for human Nuclear Factor Kappa B (NF-kB) (AID 2282991); details: HepG2 Attagene cis-factorial NF-kB reporter mRNA; actives raise or lower the signal
Summary of the method: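 Measures mRNA induction of an NF-kB-responsive cis-element reporter in HepG2 cells transfected with multiple reporter units, sampled 24 h post-dosing; quantified by fluorescence after RT-PCR and capillary electrophoresis, fitted for activation or inhibition against DMSO.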

[8] = ATG_NRF2_ARE_CIS: Attagene CIS-FACTORIAL HepG2 Assay for human Nuclear Factor Erythroid 2 Related Factor 2 (NFR2) response to Antioxidant Response Elements (ARE) (AID 2282992); details: HepG2 Attagene ARE/NRF2 reporter, transcription factor activity; actives raise or lower the signal;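 on AC50: reporter mRNA level measured by RT-PCR and capillary electrophoresis fluorescence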
Summary of the method: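 Readout: reporter mRNA quantified by RT-PCR plus FAM-labelled primer extension, HpaI digestion and capillary electrophoresis, 24 h after dosing transfected HepG2 cells. Gain or loss of signal is fitted bidirectionally against DMSO baseline.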

[9] = ATG_Oct_MLP_CIS: Attagene CIS-FACTORIAL HepG2 Assay for human Octamer-Binding Transcription Factor (Oct) (AID 2282993); details: HepG2 Attagene cis-factorial Oct reporter, mRNA; actives raise or lower the signal
Summary of the method: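 HepG2, transient MRTU transfection, cis promoter elements; 24 h dosing; RT-PCR/CE fluorescence read-out of reporter mRNA; fit both directions vs DMSO.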

[10] = target: Cellular tumor antigen p53 (Homo sapiens) (UniProt P04637); experiment: ATG_p53_CIS: Attagene CIS-FACTORIAL HepG2 Assay for human p53 Transcription Factor (AID 2282994); details: HepG2 p53 cis-element reporter, Attagene mRNA; actives raise or lower the signal
Summary of the method: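 Read-out: reporter mRNA by RT-PCR plus capillary electrophoresis with fluorescence detection. Human HepG2 liver cells carried transfected multi-reporter cis-element constructs, dosed 24 h. Gain or loss of signal fitted bidirectionally against DMSO control.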

[11] = BSK_3C_TissueFactor: BioMAP Diversity Plus: 3C Assay for Tissue Factor Biomarker Activity (AID 2282997); details: BioMAP 3C HUVEC, tissue factor biomarker readout; actives raise or lower the signal
Summary of the method: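 Cells used were primary human umbilical vein endothelial cells. They were dosed with chemical, and after 24 h Tissue Factor was quantified by ELISA. Curves were fitted bidirectionally with DMSO as baseline.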

[12] = BSK_3C_uPAR: BioMAP Diversity Plus: 3C Assay for Urokinase-type plasminogen activator receptor (uPAR) Biomarker Activity (AID 2282998); details: BioMAP 3C HUVEC, uPAR biomarker ELISA; actives raise or lower the signal
Summary of the method: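 A multiplexed primary-cell system built on human umbilical vein endothelium was used, with chemical present for 24 h before reading. Cell-surface uPAR was detected by ELISA; signal change in either direction counted against DMSO.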

[13] = BSK_3C_VCAM1: BioMAP Diversity Plus: 3C Assay for Vascular cell adhesion molecule 1 (VCAM1) Biomarker Activity (AID 2282999); details: BioMAP 3C HUVEC, VCAM1 ELISA, cytokine-stimulated; actives raise or lower the signal
Summary of the method: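 Vascular primary endothelium (human umbilical vein) was exposed to chemicals and assayed 24 h later. VCAM-1 levels came from ELISA, with DMSO serving as baseline for bidirectional fitting.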

[14] = BSK_4H_Eotaxin3: BioMAP Diversity Plus: 4H Assay for Eotaxin 3 Biomarker Activity (AID 2283000); details: primary human endothelial cells (HUVEC); actives raise or lower the signal;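 further: CCL26 protein level quantified by ELISA in parallel with SRB cytotoxicity check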
Summary of the method: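 Endothelial primary cells (human umbilical vein) exposed to compound for 24 h. ELISA detection of Eotaxin-3.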

[15] = target: Oxysterols receptor LXR-beta (Homo sapiens) (UniProt P55055); experiment: ATG_LXRb_TRANS: Attagene TRANS-FACTORIAL HepG2 Assay for human Liver X Receptor beta (LXRb) (AID 2282981; active means hit-call score of the fitted dose curve at least 0.9, where 1 is the maximum); details: HepG2 Attagene TRANS GAL4-LXRb reporter, mRNA
Summary of the method: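 Measures induction of a Gal4-driven reporter transcript in HepG2 cells expressing an exogenous LXRb-Gal4 fusion. Cells are exposed to compound for 24 h before RNA isolation and RT-PCR with capillary electrophoresis detection.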

[16] = target: Nuclear receptor subfamily 4 group A member 2 (Homo sapiens) (UniProt P43354); experiment: ATG_NURR1_TRANS: Attagene TRANS-FACTORIAL HepG2 Assay for human Nuclear Receptor Related Protein 1 (NURR1) (AID 2282985; active means hit-call score of the fitted dose curve at least 0.9, where 1 is the maximum); details: HepG2 Attagene TRANS reporter, mRNA readout
Summary of the method: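 Chimeric NR-Gal4 fusion activity measured in HepG2 after 24 h treatment. Reporter transcripts detected by RT-PCR and capillary electrophoresis fluorescence; positive-direction curve fitting against DMSO.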

[17] = ATG_NFI_CIS: Attagene CIS-FACTORIAL HepG2 Assay for human Nuclear Factor I (NFI) (AID 2282989); details: HepG2 cis-regulatory reporter, NFI response element transcription; actives raise or lower the signal
Summary of the method: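 Cells: human liver HepG2, transiently transfected with promoter-regulated reporter transcription units. Exposure 24 h. Detection: fluorescent RT-PCR products separated by capillary electrophoresis, normalised to DMSO negative control.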

[18] = target: Hepatocyte nuclear factor 4-alpha (Homo sapiens) (UniProt P41235); experiment: ATG_HNF4a_TRANS: Attagene TRANS-FACTORIAL HepG2 Assay for human Hepatocyte Nuclear Factor 4 alpha (HNF4a) (AID 2282982; active means hit-call score of the fitted dose curve at least 0.9, where 1 is the maximum); details: HepG2 HNF4a transactivation reporter, mRNA readout
Summary of the method: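 In this trans-factorial format, a chimeric HNF4a-GAL4 fusion drives a GAL4-UAS reporter in transfected HepG2 liver cells. After 24 h treatment, reporter mRNA induction is measured by RT-PCR with capillary electrophoresis, relative to DMSO.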

[19] = target: Transcriptional activator Myb (Homo sapiens) (UniProt P10242); experiment: ATG_Myb_CIS: Attagene CIS-FACTORIAL HepG2 Assay for human Myeloblastosis (Myb) Proto-Oncogene Transcription Factor (AID 2282986); details: HepG2 Attagene CIS-FACTORIAL Myb reporter transcription; actives raise or lower the signal
Summary of the method: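 Transiently transfected HepG2 cells, treated 24 h. Reporter mRNA quantified by RT-PCR/capillary electrophoresis; bidirectional fit relative to DMSO.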

Measured: AC50

Chain of Glucocorticoid receptor (Homo sapiens) (P04150 whole entry, looked up, the tested form may be a part): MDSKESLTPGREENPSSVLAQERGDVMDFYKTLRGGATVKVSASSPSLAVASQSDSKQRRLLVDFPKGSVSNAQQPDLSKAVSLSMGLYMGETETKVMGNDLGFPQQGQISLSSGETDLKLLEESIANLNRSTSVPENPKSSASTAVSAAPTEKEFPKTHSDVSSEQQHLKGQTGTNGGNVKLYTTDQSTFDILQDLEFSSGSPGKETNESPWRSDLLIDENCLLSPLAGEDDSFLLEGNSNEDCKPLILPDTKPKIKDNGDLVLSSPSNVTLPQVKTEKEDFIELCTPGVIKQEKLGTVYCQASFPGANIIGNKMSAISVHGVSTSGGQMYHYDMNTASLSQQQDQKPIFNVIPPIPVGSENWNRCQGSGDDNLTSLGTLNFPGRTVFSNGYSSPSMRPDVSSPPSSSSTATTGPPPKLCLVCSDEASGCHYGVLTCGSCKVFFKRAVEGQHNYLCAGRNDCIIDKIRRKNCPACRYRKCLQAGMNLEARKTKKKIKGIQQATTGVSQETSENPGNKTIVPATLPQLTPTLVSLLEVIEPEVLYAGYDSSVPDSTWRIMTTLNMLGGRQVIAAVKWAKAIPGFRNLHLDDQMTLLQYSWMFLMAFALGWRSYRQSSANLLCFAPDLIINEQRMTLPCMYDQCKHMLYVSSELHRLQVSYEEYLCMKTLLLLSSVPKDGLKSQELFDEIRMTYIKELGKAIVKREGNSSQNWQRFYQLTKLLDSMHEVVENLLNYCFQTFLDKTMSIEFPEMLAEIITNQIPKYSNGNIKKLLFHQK
Chain of Oxysterols receptor LXR-beta (Homo sapiens) (P55055 whole entry, looked up, the tested form may be a part): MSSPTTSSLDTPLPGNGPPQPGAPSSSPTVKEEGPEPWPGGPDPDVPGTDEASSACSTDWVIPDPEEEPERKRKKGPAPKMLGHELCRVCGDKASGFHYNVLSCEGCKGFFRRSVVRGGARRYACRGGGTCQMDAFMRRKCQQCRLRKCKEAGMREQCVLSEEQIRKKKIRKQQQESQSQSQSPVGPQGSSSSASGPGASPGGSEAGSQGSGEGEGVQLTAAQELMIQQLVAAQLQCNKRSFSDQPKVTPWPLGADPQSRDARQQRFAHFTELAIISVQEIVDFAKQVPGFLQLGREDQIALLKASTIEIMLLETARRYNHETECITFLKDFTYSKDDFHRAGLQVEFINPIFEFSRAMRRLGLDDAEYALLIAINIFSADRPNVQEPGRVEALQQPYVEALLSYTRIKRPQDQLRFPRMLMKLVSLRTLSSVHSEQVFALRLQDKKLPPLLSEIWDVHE
Chain of Nuclear respiratory factor 1 (Homo sapiens) (Q16656 whole entry, looked up, the tested form may be a part): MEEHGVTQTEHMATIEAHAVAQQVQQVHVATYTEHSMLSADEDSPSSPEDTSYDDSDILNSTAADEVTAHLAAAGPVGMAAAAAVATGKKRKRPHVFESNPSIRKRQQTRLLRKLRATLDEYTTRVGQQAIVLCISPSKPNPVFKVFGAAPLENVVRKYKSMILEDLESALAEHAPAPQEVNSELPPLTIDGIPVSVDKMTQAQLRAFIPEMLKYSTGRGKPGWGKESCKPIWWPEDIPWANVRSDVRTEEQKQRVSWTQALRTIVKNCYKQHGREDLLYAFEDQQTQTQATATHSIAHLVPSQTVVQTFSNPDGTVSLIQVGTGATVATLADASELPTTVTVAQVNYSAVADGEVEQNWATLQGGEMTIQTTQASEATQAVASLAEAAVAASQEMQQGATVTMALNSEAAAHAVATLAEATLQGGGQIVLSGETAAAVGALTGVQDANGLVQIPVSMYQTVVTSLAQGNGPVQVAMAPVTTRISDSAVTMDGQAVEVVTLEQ
Chain of Oxysterols receptor LXR-alpha (Homo sapiens) (Q13133 whole entry, looked up): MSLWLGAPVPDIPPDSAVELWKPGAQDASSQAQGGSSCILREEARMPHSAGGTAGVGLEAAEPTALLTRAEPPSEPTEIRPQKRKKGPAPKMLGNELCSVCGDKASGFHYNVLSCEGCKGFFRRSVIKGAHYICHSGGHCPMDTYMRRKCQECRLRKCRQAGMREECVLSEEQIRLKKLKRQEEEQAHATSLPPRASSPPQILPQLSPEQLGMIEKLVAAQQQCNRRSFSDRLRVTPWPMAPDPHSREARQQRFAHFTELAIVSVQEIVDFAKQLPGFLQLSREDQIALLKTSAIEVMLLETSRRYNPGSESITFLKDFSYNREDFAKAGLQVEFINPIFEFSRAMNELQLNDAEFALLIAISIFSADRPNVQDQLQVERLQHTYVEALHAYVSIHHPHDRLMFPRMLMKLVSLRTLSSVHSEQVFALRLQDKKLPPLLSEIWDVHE
Chain of Cellular tumor antigen p53 (Homo sapiens) (P04637 whole entry, looked up): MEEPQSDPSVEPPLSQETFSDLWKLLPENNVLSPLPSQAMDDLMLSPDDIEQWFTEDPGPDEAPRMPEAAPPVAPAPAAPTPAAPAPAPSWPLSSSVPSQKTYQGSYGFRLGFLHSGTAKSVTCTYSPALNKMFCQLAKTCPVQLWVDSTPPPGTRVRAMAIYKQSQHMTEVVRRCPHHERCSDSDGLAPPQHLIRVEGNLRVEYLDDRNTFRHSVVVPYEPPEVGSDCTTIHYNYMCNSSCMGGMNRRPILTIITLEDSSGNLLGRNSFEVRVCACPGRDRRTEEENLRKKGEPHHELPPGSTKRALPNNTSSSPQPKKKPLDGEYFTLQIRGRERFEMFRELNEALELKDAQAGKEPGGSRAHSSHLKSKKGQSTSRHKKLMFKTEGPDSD
Chain of Hepatocyte nuclear factor 4-alpha (Homo sapiens) (P41235 whole entry, looked up, the tested form may be a part): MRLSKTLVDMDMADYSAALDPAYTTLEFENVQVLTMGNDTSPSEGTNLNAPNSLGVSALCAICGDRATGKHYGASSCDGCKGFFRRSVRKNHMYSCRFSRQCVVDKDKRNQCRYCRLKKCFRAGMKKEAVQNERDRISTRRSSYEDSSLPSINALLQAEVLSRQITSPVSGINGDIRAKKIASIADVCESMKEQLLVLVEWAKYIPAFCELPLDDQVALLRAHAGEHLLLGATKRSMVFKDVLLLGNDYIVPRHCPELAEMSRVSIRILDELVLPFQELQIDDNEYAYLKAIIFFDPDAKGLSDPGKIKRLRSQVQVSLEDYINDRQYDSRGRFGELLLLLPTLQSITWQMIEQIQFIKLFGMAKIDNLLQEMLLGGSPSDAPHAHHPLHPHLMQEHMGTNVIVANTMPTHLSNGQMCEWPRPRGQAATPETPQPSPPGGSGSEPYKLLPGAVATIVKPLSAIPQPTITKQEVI
Chain of Nuclear receptor subfamily 4 group A member 2 (Homo sapiens) (P43354 whole entry, looked up, the tested form may be a part): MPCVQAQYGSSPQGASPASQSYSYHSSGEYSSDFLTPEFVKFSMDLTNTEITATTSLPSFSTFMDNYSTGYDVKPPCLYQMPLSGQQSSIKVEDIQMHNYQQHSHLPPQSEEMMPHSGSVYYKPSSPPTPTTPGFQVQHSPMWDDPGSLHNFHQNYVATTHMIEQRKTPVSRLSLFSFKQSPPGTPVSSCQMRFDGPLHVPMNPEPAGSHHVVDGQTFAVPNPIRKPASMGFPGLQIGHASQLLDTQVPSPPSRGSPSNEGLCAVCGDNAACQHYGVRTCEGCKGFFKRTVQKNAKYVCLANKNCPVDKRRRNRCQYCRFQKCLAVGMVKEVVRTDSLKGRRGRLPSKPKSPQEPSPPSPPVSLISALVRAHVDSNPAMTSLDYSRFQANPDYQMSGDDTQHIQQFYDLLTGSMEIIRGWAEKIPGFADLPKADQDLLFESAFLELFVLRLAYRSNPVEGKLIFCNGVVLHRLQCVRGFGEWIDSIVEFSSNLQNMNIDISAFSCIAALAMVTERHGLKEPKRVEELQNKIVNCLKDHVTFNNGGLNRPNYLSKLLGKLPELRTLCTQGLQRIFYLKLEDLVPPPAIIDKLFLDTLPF
Chain of Transcriptional activator Myb (Homo sapiens) (P10242 whole entry, looked up): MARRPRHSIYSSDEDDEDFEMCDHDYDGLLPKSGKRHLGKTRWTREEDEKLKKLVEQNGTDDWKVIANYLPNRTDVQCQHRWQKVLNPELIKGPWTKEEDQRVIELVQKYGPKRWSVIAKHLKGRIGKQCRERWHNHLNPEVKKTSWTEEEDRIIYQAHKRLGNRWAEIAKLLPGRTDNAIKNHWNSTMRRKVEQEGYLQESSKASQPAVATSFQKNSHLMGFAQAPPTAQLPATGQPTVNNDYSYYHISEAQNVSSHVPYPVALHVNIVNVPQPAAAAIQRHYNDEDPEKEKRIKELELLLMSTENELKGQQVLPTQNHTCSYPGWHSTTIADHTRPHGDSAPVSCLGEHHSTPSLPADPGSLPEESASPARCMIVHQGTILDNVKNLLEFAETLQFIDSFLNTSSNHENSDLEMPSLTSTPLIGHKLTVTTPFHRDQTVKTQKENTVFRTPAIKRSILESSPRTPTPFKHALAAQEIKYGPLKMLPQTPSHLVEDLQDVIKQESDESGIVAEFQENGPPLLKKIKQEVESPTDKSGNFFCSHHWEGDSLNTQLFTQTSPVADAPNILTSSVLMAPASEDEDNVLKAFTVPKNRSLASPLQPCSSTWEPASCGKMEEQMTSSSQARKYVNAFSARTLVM
Chain of Myc proto-oncogene protein (Homo sapiens) (P01106 whole entry, looked up): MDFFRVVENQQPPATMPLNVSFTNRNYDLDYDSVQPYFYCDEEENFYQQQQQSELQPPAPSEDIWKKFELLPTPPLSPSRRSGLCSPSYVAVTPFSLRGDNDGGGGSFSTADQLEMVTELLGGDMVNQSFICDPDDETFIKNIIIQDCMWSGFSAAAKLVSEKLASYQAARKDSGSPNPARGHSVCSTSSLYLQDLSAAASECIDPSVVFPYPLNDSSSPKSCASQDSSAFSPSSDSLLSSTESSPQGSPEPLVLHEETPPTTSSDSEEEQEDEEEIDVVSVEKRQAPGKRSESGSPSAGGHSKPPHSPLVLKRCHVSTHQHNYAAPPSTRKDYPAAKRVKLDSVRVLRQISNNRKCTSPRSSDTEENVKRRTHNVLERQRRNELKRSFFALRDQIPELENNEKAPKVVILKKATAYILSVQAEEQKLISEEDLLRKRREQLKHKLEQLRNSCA

O=C(O)c1ccccc1-n1cc(C(=O)O)c(=O)c2cc(Nc3c(F)cc(F)cc3Cl)c(Cl)cc21
not listed: [15] | [16] | [17] | [18] | [19]
inactive: all other assays above

Cc1cc2c(cc1C(F)(F)F)N(C(=O)Nc1ccc(Oc3cccnc3C)nc1)CC2
active: [11] 0.623 µM
not listed: [2] | [3] | [9] | [18] | [19]
inactive: all other assays above

CCCCOC(=O)c1ccc(O)cc1
inactive: [1] | [2] | [15] | [18] | [3] | [4] | [16] | [19] | [5] | [6] | [8] | [10] | [12] | [13] | [14]
active: [16] 100 µM | [19] 162 µM | [5] 100 µM | [6] 100 µM | [8] 100 µM and 26.2 µM | [11] 7.85 µM
